# Measurements: ChEMBL document CHEMBL1201862, “PubChem BioAssay data set” (2004)
# The campaign covered roughly 52,000 sequences. About 3,900 (7.5%) were called active. Cut-off read from the data, not from the text of the source: active = GI50 up to about 1.1 µM and inactive = higher. These entries were drawn from the full list. Entries with a potency or affinity are not part of this list.
# Test system: RXF 393
row,Substance,GI50 [µM]
1,"[Bis(aminomethyl)tetramethylenesilane]tetrachloropaltinum(IV), CHEMBL2146189",25.4
2,"[Bis(aminomethyl)pentamethylenesilane]tetrachloropaltinum(IV), CHEMBL2146204",7.35
3,"[Bis(aminomethyl)dimethylsilane]tetrachloroplatinum(IV), CHEMBL2146190",3.59
4,"[Bis(aminomethyl)dimethylsilane]dichloroplatinum (II), CHEMBL2146201",34.2
5,"[Bis(aminomethyl)pentamethylenesilane]dichloropaltinum(II), CHEMBL2146202",2.92
6,"cis-Bis[[(trimethylsilyl)methyl]amino]tetrachloroplatinum(IV), CHEMBL2146191",2.72
7,"[Bis(aminomethyl)tetramethylenesilane]dichloropaltinum(II), CHEMBL2146205",12.6
8,"[Bis(aminomethyl)diethylsilane]tetrachloroplatinum(IV), CHEMBL2146203",17.4
9,"CISPLATIN, CHEMBL11359",3.33
10,"mu-(1,7-nanodiamine-N,N')bis-(cis-aminedichloroplatimum (II)), CHEMBL2146215",15.4
